Laboratory results taken from the supplement of paper PMC12067093, “Discovery and optimisation of a covalent ligand for TRIM25 and its application to targeted protein ubiquitination” (Chemical Science, 2025).
About 21,000 targets were measured; listed, in parts, are those with the largest changes and a random draw of the rest.

Compound: CC1Cc2ccccc2N1C(=O)C1CCCN(C1)C(=O)CCl (mixture of isomers) [TRIM25 ligand 11 (diastereomer mixture)]
Experiment: probe-labelled cysteine peptide fold change vs DMSO (competition) (log2 fold change); higher = less target engagement (more negative = stronger competition)
Details: THP-1, incubation time: 4 h
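Note: competitive chemoproteomic profiling in live THP-1 cells with an iodoacetamide desthiobiotin (IA-DTB) probe, comparing probe-labelled peptide intensities in compound-treated cells against DMSO-treated controls.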

Sequence of UniProt O95149 (O95149 whole entry, looked up): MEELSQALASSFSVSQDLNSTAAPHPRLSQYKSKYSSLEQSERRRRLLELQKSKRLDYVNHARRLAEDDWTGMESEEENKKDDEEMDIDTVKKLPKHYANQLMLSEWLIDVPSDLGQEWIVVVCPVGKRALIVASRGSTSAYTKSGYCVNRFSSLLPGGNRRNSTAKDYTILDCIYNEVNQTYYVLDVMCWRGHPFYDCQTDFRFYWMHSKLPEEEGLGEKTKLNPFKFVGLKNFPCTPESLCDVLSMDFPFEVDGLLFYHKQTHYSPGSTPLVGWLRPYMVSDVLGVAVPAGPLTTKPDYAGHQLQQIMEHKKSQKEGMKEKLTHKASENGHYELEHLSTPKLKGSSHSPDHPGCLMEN
Sequence of UniProt Q9BVQ7 (Q9BVQ7 whole entry, looked up): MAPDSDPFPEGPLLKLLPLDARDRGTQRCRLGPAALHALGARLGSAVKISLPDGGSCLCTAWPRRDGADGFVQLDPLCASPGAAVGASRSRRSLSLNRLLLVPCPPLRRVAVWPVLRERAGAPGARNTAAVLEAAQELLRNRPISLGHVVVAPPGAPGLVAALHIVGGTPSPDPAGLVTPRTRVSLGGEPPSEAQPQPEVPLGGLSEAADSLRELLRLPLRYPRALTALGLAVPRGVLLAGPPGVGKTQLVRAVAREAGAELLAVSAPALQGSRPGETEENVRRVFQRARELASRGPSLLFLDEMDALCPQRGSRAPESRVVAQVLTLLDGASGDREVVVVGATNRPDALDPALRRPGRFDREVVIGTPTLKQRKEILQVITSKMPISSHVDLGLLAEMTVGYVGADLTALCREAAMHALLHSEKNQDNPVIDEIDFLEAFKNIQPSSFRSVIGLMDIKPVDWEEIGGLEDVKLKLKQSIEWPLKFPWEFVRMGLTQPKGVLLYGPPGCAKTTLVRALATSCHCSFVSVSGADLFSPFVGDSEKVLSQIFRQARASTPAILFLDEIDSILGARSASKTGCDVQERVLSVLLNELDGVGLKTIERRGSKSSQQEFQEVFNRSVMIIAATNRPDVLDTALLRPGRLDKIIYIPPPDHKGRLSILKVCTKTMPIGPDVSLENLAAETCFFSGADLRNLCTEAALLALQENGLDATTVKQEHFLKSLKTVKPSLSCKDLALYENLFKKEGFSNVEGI
Sequence of UniProt Q12824 (Q12824 whole entry, looked up): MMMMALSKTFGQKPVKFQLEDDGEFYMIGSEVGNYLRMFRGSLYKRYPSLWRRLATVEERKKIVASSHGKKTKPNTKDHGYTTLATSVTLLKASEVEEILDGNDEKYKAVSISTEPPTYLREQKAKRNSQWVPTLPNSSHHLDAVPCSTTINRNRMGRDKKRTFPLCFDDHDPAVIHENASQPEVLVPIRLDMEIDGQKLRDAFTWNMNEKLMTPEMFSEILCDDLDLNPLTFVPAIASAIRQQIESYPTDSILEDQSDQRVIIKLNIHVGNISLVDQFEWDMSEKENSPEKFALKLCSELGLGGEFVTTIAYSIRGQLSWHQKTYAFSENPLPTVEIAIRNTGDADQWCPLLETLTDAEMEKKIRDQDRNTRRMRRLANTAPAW
Sequence of UniProt Q8NEM2 (Q8NEM2 whole entry, looked up): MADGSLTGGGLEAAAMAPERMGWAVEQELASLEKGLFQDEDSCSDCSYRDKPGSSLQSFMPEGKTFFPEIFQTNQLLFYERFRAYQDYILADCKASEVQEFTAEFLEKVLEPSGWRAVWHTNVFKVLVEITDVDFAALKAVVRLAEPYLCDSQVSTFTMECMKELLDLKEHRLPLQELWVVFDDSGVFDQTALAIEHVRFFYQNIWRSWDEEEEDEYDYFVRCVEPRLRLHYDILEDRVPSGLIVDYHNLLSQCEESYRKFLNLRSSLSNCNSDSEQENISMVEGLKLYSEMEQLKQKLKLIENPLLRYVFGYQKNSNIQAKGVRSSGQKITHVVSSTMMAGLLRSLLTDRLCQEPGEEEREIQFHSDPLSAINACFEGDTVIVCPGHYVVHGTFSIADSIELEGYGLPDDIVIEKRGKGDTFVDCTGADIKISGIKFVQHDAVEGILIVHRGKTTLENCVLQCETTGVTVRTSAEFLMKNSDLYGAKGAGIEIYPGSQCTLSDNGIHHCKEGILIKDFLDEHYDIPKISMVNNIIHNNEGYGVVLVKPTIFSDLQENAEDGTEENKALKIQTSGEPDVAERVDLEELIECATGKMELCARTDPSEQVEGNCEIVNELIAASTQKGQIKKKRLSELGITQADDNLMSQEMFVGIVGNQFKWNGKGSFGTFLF
Sequence of UniProt Q92922 (Q92922 whole entry, looked up): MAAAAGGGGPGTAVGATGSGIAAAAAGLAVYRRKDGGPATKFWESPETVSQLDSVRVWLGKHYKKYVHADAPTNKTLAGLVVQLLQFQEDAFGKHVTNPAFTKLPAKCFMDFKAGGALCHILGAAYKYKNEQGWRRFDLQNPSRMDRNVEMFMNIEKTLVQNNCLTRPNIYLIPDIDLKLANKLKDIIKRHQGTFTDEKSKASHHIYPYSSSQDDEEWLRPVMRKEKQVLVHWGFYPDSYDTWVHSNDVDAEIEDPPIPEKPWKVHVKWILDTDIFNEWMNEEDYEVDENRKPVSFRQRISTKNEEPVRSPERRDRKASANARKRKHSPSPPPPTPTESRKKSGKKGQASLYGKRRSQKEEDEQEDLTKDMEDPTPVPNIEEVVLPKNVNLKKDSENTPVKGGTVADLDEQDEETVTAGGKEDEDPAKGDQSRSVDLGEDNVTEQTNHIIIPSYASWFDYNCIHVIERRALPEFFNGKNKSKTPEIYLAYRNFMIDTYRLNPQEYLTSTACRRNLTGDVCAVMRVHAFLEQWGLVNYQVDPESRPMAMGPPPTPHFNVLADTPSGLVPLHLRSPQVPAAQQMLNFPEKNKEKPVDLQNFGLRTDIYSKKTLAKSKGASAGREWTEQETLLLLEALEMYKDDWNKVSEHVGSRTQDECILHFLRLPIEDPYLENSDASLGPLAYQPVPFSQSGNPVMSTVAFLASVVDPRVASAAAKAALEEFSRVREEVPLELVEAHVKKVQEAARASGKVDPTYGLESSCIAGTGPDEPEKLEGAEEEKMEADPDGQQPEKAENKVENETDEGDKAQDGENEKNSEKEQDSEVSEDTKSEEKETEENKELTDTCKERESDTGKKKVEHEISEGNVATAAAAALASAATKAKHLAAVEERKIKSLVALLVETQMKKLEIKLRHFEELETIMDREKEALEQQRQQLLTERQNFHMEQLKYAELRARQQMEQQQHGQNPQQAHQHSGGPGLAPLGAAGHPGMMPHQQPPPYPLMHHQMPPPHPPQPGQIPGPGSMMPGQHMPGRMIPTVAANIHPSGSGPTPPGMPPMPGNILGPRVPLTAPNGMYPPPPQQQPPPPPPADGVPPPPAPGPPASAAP
Sequence of UniProt Q5VUG0 (Q5VUG0 whole entry, looked up): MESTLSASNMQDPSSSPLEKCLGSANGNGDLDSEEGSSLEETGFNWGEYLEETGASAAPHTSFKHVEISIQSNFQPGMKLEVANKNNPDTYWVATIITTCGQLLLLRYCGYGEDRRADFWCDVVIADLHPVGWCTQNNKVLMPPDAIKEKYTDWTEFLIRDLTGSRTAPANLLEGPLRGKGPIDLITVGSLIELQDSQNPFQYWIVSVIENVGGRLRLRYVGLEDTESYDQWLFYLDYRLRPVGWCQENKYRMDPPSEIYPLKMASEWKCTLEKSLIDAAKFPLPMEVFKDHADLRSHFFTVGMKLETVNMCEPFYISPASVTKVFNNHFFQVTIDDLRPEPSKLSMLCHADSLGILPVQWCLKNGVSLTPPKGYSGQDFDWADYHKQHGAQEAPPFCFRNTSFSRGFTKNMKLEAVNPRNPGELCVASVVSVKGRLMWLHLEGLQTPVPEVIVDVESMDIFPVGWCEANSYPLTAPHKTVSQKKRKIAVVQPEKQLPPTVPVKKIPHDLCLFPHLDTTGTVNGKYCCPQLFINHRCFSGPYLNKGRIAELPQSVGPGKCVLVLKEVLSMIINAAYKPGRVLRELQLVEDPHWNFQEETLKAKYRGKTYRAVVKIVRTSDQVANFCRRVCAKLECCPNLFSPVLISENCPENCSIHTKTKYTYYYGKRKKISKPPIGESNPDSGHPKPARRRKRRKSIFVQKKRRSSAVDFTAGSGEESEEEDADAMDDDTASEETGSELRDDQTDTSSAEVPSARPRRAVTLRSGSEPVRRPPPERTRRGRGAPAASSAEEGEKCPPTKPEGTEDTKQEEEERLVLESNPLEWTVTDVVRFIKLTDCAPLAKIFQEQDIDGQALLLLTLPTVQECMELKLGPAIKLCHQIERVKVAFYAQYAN
Sequence of UniProt Q9UHD8 (Q9UHD8 whole entry, looked up): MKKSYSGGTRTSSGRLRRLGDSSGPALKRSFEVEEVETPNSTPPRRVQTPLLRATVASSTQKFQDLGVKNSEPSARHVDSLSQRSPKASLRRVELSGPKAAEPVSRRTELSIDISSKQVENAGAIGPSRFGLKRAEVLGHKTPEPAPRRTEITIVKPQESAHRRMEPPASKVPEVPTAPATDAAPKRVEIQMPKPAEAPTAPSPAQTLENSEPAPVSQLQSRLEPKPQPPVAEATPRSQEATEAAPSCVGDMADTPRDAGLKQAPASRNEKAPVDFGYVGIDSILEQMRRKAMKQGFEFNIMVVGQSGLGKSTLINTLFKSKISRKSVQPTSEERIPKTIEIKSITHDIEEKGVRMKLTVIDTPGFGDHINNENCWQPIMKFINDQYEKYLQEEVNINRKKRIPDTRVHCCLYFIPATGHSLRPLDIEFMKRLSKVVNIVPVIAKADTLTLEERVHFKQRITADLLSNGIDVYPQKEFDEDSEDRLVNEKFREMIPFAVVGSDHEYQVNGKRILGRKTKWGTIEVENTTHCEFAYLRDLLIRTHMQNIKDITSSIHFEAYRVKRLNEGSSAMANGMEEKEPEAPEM
Sequence of UniProt P62316 (P62316 whole entry, looked up): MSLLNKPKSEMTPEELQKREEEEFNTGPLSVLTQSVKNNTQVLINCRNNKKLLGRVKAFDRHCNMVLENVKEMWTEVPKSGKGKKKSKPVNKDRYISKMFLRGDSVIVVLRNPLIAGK

Target	probe-labelled cysteine peptide fold change (10 µM)	probe-labelled cysteine peptide fold change (50 µM)
SMARCC1_Q92922_761_VDPTYGLESSCIAGTGPDEPEKLEGAEEEK (UniProt Q92922)	-0.397	-0.234
SEC63_Q9UGP8_490_EQSICAAEEQPAEDGQGETNK (UniProt Q9UGP8)	0.0683	-0.228
SMPD4_Q9NXE4_221_TSDCAYFILVDR (UniProt Q9NXE4)	0.14	0.266
SETDB1_Q15047_582_LFYLPHVCSYTCLSR (UniProt Q15047)	-0.142	-0.048
SBF1_O95248_839_VCTESGVTSDHLK (UniProt O95248)	0.116	0.0908
RTN3_O95197-3_42_SCSSSCAVHDLIFWR (UniProt O95197)	-0.124	-0.737
SMG7_Q92540_537_NLSNNCDTGEKPVVTFK (UniProt Q92540)	-0.036	-0.226
SEC16A_O15027_1293_YWCDAEYDAYR (UniProt O15027)	-0.117	-0.311
SLC4A7_Q9Y6M7_120_VQFILGTEDDDEEHIPHDLFTEMDELCYR (UniProt Q9Y6M7)	0.222	-0.577
RUVBL2_Q9Y230_227_FVQCPDGELQK (UniProt Q9Y230)	0.151	-0.0879
SMARCB1_Q12824_147_NSQWVPTLPNSSHHLDAVPCSTTINR (UniProt Q12824)	-0.0549	-0.612
SPCS2_Q15005_17+26_SGGSGGCSGAGGASNCGTGSGR (UniProt Q15005)	-0.266	-0.603
SERBP1_Q8NC51_11_PGHLQEGFGCVVTNRFDQLFDDESDPFEVLK (UniProt Q8NC51)	-0.323	-0.648
RTRAF_Q9Y224_19_LTALDYHNPAGFNCK (UniProt Q9Y224)	0.414	0.404
RTCB_Q9Y3I0_485_NVTDVVNTCHDAGISK (UniProt Q9Y3I0)	-0.0281	-0.0777
SNTB1_Q13884_515_DGEIQLDLHSCPKPIVFIIHSFLSAK (UniProt Q13884)	-0.207	0.302
SRI_P30626_75_CLTQSGIAGGYKPFNLETCR (UniProt P30626)	0.0396	-0.0761
SPECC1_Q5M775_633_EICDHQAEQLSR (UniProt Q5M775)	-0.00943	-0.0553
SRGAP2_O75044_486_TDCSLAR (UniProt O75044)	-0.0891	-0.197

Target	probe-labelled cysteine peptide fold change (10 µM)	probe-labelled cysteine peptide fold change (50 µM)
SNRPD2_P62316_63_AFDRHCNMVLENVK (UniProt P62316)	-0.388	-0.34
SLC7A7_Q9UM01_349_EGHLPDAICMIHVER (UniProt Q9UM01)	0.0357	0.0274
SFMBT2_Q5VUG0_796_CPPTKPEGTEDTKQEEEERLVLESNPLEWTVTDVVR (UniProt Q5VUG0)	-0.043	-0.0391
SAMD9_Q5K651_975+979_TEVIECGNYCGVR (UniProt Q5K651)	0.388	0.22
SHCBP1_Q8NEM2_591_VDLEELIECATGK (UniProt Q8NEM2)	0.088	-0.228
SPATA5L1_Q9BVQ7_104_LLLVPCPPLRR (UniProt Q9BVQ7)	-0.0644	0.126
SKAP2_O75563_186_DCCFEISAPDK (UniProt O75563)	0.239	0.128
SETDB1_Q15047_385_RCEWIYR (UniProt Q15047)	0.156	0.176
SEPHS2_Q99611_377_FGLLQGTSAETSGGLLICLPR (UniProt Q99611)	0.196	-0.657
SPTAN1_Q13813_1622_GACAGSEDAVK (UniProt Q13813)	-0.135	-0.00186
SCAF11_Q99590_553_TDVCTVHLPNDFPTCLTSESK (UniProt Q99590)	0.0519	-0.221
SNUPN_O95149_356_GSSHSPDHPGCLMEN (UniProt O95149)	0.0268	-0.656
RRP12_Q5JTH9_102_SSGTFLSGLSDCTNVTFSK (UniProt Q5JTH9)	0.0888	0.0733
SEPT9_Q9UHD8_531_WGTIEVENTTHCEFAYLR (UniProt Q9UHD8)	0.0123	-0.0856
SNRNP200_O75643_576_RLATYGITVAELTGDHQLCK (UniProt O75643)	-0.0593	0.102
SMYD3_Q9H7B4_263_DQYCFECDCFR (UniProt Q9H7B4)	-0.0567	0.116
SIL1_Q9H173_408_VLQTLGVLLTTCR (UniProt Q9H173)	0.0793	0.848
SMU1_Q2TAY7_219_SHVECAR (UniProt Q2TAY7)	0.194	0.11
SRP68_Q9UHB9_173_LCESNR (UniProt Q9UHB9)	0.14	0.559
